Arbovirus inh = blocks arbovirus infection | inhibition, % at 10 µM | AID 1251 | arbovirus infection cell-based antiviral screen | 0.37% of 200,000 active; in the data active means inhibition above about 30%
MEKK2 WT-MEK5 = raises or lowers MEK5 binding to wildtype human MEKK2 PB1 domain; Q9Y2U5; bead flow cytometry, Alexa488-MEK5 binding to MEKK2 WT; actives lie on both sides; binding response (% of control), % at 10 µM; 1.1% of 290,000 active; in the data active means binding response below about 67% or above about 130%
Pf gamet viab = inhibitors of late stage P. falciparum gametocyte viability. inhibition, % at 10.9 µM. 0.065% of 150,000 active. P. falciparum stage V gametocytes, ATP luminescence, 24 h. AID 743093;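 active means inhibition above the mean plus 3 SD of compounds within the control limits, set per campaign, cut at about 38% in these data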;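 further: 0% = DMSO wells and 100% = medium only without gametocytes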
MEKK2mut PB1 HTS = signal of MEK5 binding to mutant human MEKK2 PB1 domain; bead flow cytometry, Alexa488-MEK5 binding to MEKK2 mutant; percent response, % at 10 µM; 0.35% of 290,000 active; in the data active means percent response above about 24%, passing the limit was not always enough
MEKK3 PB1 HTS = MEKK3-MEK5 PB1 interaction, increase or decrease; binding response (% of control), % at 10 µM; 1.4% of 290,000 active; bead-based flow cytometry, Alexa488-MEK5 binding to MEKK3; actives lie on both sides; 0 = blocked by unlabeled MEK5, 100 = vehicle; Q99759;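 active means binding response more than 3 SD above or below the average of its plate-row segment, actives on both sides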;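 further: Alexa488 bead fluorescence after subtracting the streptavidin-only scavenger bead signal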
Target sequence (Q99759 whole entry, looked up): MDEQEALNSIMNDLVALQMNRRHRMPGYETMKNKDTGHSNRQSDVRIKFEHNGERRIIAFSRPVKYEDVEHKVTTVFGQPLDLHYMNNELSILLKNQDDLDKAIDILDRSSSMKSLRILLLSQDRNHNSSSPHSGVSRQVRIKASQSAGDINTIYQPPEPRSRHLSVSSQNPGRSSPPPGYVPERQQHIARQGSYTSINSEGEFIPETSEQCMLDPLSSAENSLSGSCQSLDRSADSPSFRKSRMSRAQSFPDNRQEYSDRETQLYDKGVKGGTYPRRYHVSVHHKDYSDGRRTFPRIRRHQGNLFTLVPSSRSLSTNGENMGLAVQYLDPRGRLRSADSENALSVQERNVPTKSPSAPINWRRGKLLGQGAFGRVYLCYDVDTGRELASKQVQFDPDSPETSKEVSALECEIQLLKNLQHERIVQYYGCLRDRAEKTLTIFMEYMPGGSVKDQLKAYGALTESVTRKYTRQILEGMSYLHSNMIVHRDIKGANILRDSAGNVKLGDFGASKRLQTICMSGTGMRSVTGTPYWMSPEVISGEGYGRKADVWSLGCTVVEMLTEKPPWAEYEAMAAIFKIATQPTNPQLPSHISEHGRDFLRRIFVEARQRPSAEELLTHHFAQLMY
MEKK2wt confirm = raises or lowers MEK5 binding to wildtype human MEKK2, retest | shares compounds with MEKK3 PB1 HTS | bead flow cytometry, Alexa488-MEK5 binding to MEKK2 WT; actives lie on both sides | 2.4% of 5,900 active | binding response (% of control), % at 10 µM; in the data active means binding response below about 16% or above about 210%; inactive means in between
MEKK2mut confirm = signal of MEK5 binding to mutant human MEKK2, retest. shares compounds with MEKK3 PB1 HTS. bead flow cytometry, Alexa488-MEK5 binding to MEKK2 mutant. percent response, % at 10 µM. 2% of 5,900 active. AID 1893; in the data active means percent response mostly above about 71%, no sharp cut-off; inactive means mostly below about 38%;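 further: higher means compound restores mutant binding toward wildtype level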
MEKK3 confirm = MEKK3-MEK5 PB1 inhibition, single concentration confirmation; binding response (% of control), % at 10 µM; shares compounds with MEKK3 PB1 HTS; bead flow cytometry, Alexa488-MEK5 binding to MEKK3; stronger effect = lower value; AID 1894; 1.8% of 5,900 active;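 active means binding response below 72% of control, or above a set upper limit, though filed actives all read lower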;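 further: 100% = DMSO only wells and 0% = binding blocked by excess unlabeled MEK5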
An asterisk follows results filed as active; nt = no result shown; [ ] = dose if it differs, or a comment. Shown are actives, neighbours in structure and some others; about 2.4% of the full set was active somewhere.

SMILES | Arbovirus inh | MEKK2 WT-MEK5 | Pf gamet viab | MEKK2mut PB1 HTS | MEKK3 PB1 HTS | MEKK2wt confirm | MEKK2mut confirm | MEKK3 confirm
COc1ccc(CCN2C(=O)c3ccccc3NC2c2cc(Cl)c(O)c(OC)c2)cc1 (centres undefined) | nt | 97 | nt | -6 | 100 | nt | nt | nt
O=C(O)CC1(CC(=O)Nc2cc(F)ccc2Cl)CCCCC1 | nt | 131 | -8 | 28 | 134* | 97 | -2 | 99
CCOC(=O)c1c(NC(=S)Nc2ccc(Cl)cc2)sc2c1CCN(C)C2 | -14 | 81 | -5 | -1 | 118 | nt | nt | nt
Cc1ccccc1NC(=S)NCc1ccc2c(c1)cc(C)n2C | 2 | 61*[inhibitor] | nt | -2 | 74*[inhibitor] | 109 | 7 | 105
Cc1cccc(N2CCN(C(=O)COc3ccc4c(C)cc(=O)oc4c3C)CC2)c1C | nt | 100 | nt | 0 | 101 | nt | nt | nt
S=C(NCCN1CCOCC1)NC1CCCC1 | 4 | 101 | -17 | 0 | 100 | nt | nt | nt
Cc1ccc(C2=NN(CC(=O)NCc3cccnc3)C(=O)CC2)cc1 | -10 | 110 | nt | 1 | 140* | 104 | 8 | 105
CC(=O)Nc1ccc(C=C(C(C)=O)C(C)=O)cc1 | nt | 101 | 20 | -1 | 100 | nt | nt | nt
Cc1nn(CC(=O)N2CCC(C)CC2)c(=O)c2nn(-c3ccccc3)c(C)c12 | nt | 104 | nt | 9 | 103 | nt | nt | nt
O=C(CN1CCCC1)NC12CC3CC(CC(C3)C1)C2 | 0 | 94 | -21 | -2 | 98 | nt | nt | nt
CCOC(=O)C1CCN(C(=O)c2c(-c3c(F)cccc3Cl)noc2C)CC1 | -4 | 115 | nt | 8 | 127* | 100 | -6 | 101
COc1ccc(C(=O)N2CCOCC2)cc1Br | 1 | 121 | nt | 7 | 125* | 93 | -3 | 96
Cc1ccc(NC(=O)CCn2nc(C)cc2C)cc1 | -2 | 139* | 14 | 10 | 142* | 101 | 1 | 100
C=CCn1c(C)csc1=Nc1ccccc1C | 21 | 99 | nt | 0 | 89 | nt | nt | nt
CC(C)n1c(O)c(/C=C2\C=Nc3ccccc32)sc1=Nc1ccccc1 | -10 | 22*[inhibitor] | nt | -35 | 13*[inhibitor] | 106 | 0 | 100
Cc1cc(C)cc(SCc2noc(C(=O)NCCN(C)C)c2C(=O)NCCN(C)C)c1 | nt | 123 | 24 | 7 | 100 | nt | nt | nt
O=C(Nc1ccc(Cl)cc1)c1ccc(S(=O)(=O)N2CCOCC2)cc1 | nt | 100 | nt | -3 | 103 | nt | nt | nt
Cc1cc(C)nc(N2CCC(C(=O)Nc3ccc4c(c3)CCC4)CC2)n1 | -8 | 102 | nt | 7 | 103 | nt | nt | nt
CC(C)N(C(=O)CSc1nnc(Cc2csc(Nc3ccccc3)n2)o1)C(C)C | -5 | 90 | -2 | -2 | 75*[inhibitor] | 108 | 5 | 105
O=C(NCc1ccco1)c1ccc(S(=O)(=O)N2CCOCC2)cc1 | 3 | 106 | 10 | 5 | 116 | nt | nt | nt
COc1cc(OC)c(OC)cc1/C=N/Nc1nc2ccccc2[nH]1 | nt | 120 | -2 | 12 | 105 | nt | nt | nt
CCN(CC)c1ccc(/C=C(/C#N)c2nc3ccc(C)cc3[nH]2)c(OC(C)C)c1 | -12 | 78 | nt | 95* | 115 | 91 | -18 | 89
Cc1nn(C)cc1C(N)=O | 5 | 115 | 10 | 13 | 118 | nt | nt | nt
CN(C)S(=O)(=O)c1ccc(NC(=O)CSc2nc3ccccc3n2-c2ccccc2)cc1 | -1 | 101 | -17 | -2 | 94 | nt | nt | nt
O=C(O)C1CCCCC1C(=O)Nc1ccc(S(=O)(=O)N2CCCCC2)cc1 (centres undefined) | nt | 91 | nt | -1 | 102 | nt | nt | nt
CCOC(=O)c1c(NC(=O)Nc2ccc(F)cc2)sc2c1CCN(C)C2 | nt | 141* | 3 | 31 | 129* | 124 | 4 | 101

Source: PubChem BioAssay (several laboratories)
